Assay outcomes: PubChem, The Scripps Research Institute Molecular Screening Center
ULK1 inh: inhibitors of human ULK1 kinase; inhibition, % at 5.96 µM; O75385; hit rate 1.9% among 30,000; AlphaScreen Atg13 phosphorylation by ULK1, luminescence; in the data active means inhibition above about 43%;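 further: 0% = median of compound wells and 100% = no enzyme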
Target sequence (O75385 whole entry, looked up): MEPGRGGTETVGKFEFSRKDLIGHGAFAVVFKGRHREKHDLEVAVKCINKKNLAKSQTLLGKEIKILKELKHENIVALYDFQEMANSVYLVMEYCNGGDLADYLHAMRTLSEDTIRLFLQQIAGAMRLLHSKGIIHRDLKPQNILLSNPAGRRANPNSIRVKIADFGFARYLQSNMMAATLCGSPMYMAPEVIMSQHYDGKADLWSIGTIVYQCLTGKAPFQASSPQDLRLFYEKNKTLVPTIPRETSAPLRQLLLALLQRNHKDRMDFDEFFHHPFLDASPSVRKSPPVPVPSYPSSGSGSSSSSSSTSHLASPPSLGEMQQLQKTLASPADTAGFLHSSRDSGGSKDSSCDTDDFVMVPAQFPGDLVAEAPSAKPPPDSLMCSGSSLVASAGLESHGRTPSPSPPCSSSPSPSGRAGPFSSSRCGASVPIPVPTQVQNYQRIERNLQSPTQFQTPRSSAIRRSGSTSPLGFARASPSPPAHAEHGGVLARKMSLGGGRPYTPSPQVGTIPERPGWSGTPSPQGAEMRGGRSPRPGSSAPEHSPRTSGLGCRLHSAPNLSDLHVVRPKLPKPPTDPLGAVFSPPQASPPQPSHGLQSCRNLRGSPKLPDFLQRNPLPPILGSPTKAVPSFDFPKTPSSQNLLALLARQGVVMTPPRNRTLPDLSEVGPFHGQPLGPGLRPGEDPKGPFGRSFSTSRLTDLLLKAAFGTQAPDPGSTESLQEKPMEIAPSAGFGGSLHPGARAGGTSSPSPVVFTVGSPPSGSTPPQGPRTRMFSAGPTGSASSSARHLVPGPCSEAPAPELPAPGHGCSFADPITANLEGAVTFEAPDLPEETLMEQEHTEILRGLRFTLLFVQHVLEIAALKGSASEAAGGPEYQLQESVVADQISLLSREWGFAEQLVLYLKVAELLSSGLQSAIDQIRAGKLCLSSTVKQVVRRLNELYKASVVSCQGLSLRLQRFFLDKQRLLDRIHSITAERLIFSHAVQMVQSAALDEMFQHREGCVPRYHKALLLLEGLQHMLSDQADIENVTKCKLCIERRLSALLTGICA
ASK1 inh: human ASK1 kinase inhibition, primary screen; AlphaScreen MKK6 phosphorylation by ASK1, luminescence; inhibition, % at 7.44 µM; hit rate 0.99% among 22,000; in the data active means inhibition above about 35%;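 further: 0% = median of compound wells and 100% = no enzyme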
Numbers without * were called inactive; x = no result shown. Compounds with a hit are over-represented: about 2.4% of the library has one in this group of screens.

SMILES | ULK1 inh | ASK1 inh
COc1cc(Nc2cc(Nc3ccccc3)ncn2)cc(OC)c1OC | -2 | 8
COc1cc(Nc2nc(Nc3ccccc3)c3[nH]cnc3n2)cc(OC)c1OC | 65* | -10
Oc1c(I)cc(I)c2cccnc12 | 51* | x
O=C(Cc1cn(-c2ccc(NCCCN3CCCC3=O)nn2)c2ccccc12)Nc1ccc(N2CCOCC2)cc1 | 47* | -1
CNS(=O)(=O)c1ccccc1Nc1cc(Nc2cc(-c3cncnc3)nc(C)n2)ncc1C(F)(F)F | 73* | 14
CNC(=O)c1ccccc1Nc1cc(Nc2ccc3[nH]cc(C4=CCNCC4)c3c2)ncc1C(F)(F)F | -38 | 28
FC(F)(F)c1ccc(Nc2nc(NCc3cccc(C(F)(F)F)c3)c3[nH]cnc3n2)cc1 | -13 | -9
CN1CCN(C(=O)c2ccc(-c3cc(C(=O)NCCc4ccc(O)cc4)ccn3)cc2)CC1 | -7 | -17
COc1cc(NC(=O)c2cc(NC3CCC(O)CC3)nc3ccccc23)cc(OC)c1OC (stereo unspecified) | -8 | -3
Cc1n[nH]c(C)c1-c1ccc2nc(C(C)C)[nH]c(=O)c2c1 | 60* | 6
Cn1cc(-c2nc(Nc3ccc(N4CCOCC4)cc3)ncc2F)cn1 | 20 | -22
c1ccc(CN2CCC(Nc3nc(N4CCOCC4)nc4nc[nH]c34)CC2)cc1 | -18 | 1
COc1cc(Nc2ncc(C)c(NC3CC3)n2)cc(OC)c1OC | 65* | 20
NCCc1ccc(O)c(O)c1 | 74* | x
Nc1cc(Nc2ccccc2CO)c(C(F)(F)F)cn1 | 56* | 9
CCN(CC)C(=O)C1CCCN(c2nc(C)cc(NCCO)n2)C1 (stereo unspecified) | -7 | 5
O=C(Nc1ccc2[nH]ncc2c1)C1CCNC1 (stereo unspecified) | 12 | -9
O=c1oc2ccccc2cc1-c1nc(-c2cccc([N+](=O)[O-])c2)n[nH]1 | -17 | x
COc1ccc(CCNc2ncnc3c2nc(N2CCN(Cc4ccc5c(c4)OCO5)CC2)n3C(C)C)cc1 | -18 | 12
O=C(Nc1ccc(N2CCOCC2)cc1)c1csc(Nc2ncccn2)n1 | 53* | -19
c1ccc(OCCNc2nc(Nc3ccc(-n4ccnc4)cc3)nc3nc[nH]c23)cc1 | 53* | -10
CC(C)N(CCNC(=O)c1cnc(-c2ccc(N3CCOCC3)nc2)s1)C(C)C | 6 | -6
CN(C)c1cccc(Nc2nc(NC3CCN(Cc4ccccc4)CC3)c3ncn(-c4ccccc4)c3n2)c1 | 10 | 10
CCCNc1cc(-c2cccc(C(C)=O)c2)nc(N)n1 | -9 | 1
Cc1cc(NC(=O)c2cccc(-n3ncc4cc(Nc5ccccc5F)ccc43)c2)ccc1N1CCOCC1 | 1 | 8
SMILES | ULK1 inh | ASK1 inh
Cc1ncn(-c2ccc(Nc3ncc4cccc(-c5ccccc5)c4n3)cc2)n1 | 12 | -74
COc1cc(Nc2nc(NC3CC3)c3[nH]cnc3n2)cc(OC)c1OC | 62* | -6
CC(=O)c1cccc(-c2nc(NCc3cccc(C(F)(F)F)c3)c3ncn(-c4ccsc4)c3n2)c1 | 1 | 3
O=C(Nc1ccc2[nH]ncc2c1)C1CCCN(C(=O)c2ccccn2)C1 (stereo unspecified) | 0 | 2
CCn1cc(-c2ccc3cnc(Nc4ccc(-n5cnc(N6CCOCC6)n5)cc4)nc3c2Cl)cn1 | 78* | 3
Cc1ncn(-c2ccc(Nc3nccc(-c4ccc(N5CCOCC5)cc4)n3)cc2)n1 | 16 | 7
O=C(Nc1ccc2[nH]ncc2c1)C1CCNCC1 | 56* | -2
COc1cccc([C@H](C)NC(=O)c2cc3ccc(-c4cn[nH]c4)cc3[nH]2)c1 | -13 | -9
COc1ccc(CCNC(=O)c2cccc(Nc3ncccn3)n2)cc1 | 9 | 0
O=C(NC1CC1)c1cnc(Nc2ncccn2)s1 | 44* | -2
NC(=O)c1ccc(-c2cc(NCc3cccnc3)nc(N)n2)cc1 | 24 | 2
COc1cc(Nc2nc(NCCN3CCOCC3)ncc2C)cc(OC)c1OC | 8 | 4
CNC(=O)c1cccnc1Nc1cc(NC(=O)Cc2ccc(OC)cc2)ncc1C(F)(F)F | 43* | 0
CCN(CC)c1nc(NCc2cccnc2)nc(N2CCOCC2)n1 | -3 | -10
N#Cc1cc(-c2ccnc(Nc3ccc(N)cc3)n2)ccc1N1CCC(O)CC1 | 85* | 8
COc1cc(N2CCOCC2)ccc1Nc1ncc(Cl)c(Nc2ccccc2C(=O)NC2CC2)n1 | 12 | -3
NC(Cc1ccccc1)c1nc2ccc(-c3cccc4ncccc34)cc2[nH]1 (stereo unspecified) | -20 | -17
CN(C)c1cccc(Nc2nc(NCCOc3ccccc3)c3[nH]cnc3n2)c1 | 34 | 18
CC(=O)Nc1ccc(Nc2nc(-c3ccc(N4CCOCC4)nc3)nc3nc[nH]c23)cc1 | -11 | 10
Clc1cnc(Nc2ccc(-n3cnc(N4CCOCC4)n3)cc2)nc1-c1cn[nH]c1 | 77* | -33
c1nc2nc(N3CCOCC3)nc(Nc3ccc(N4CCOCC4)cc3)c2[nH]1 | 8 | 5
N[C@H]1CCC[C@H](C(=O)Nc2ccc3cnccc3c2)C1 | 75* | -2
Cc1ncn(-c2ccc(Nc3ncc4cccc(-c5cnn(C(C)C)c5)c4n3)cc2)n1 | 66* | -10
Nc1[nH]ncc1-c1ccc(NC(=O)C2COc3ccccc3C2)cc1 (stereo unspecified) | -2 | 4
COc1cc(Nc2nc(Nc3cccc(N(C)C)c3)ncc2C)cc(OC)c1OC | 63* | 21
SMILES | ULK1 inh | ASK1 inh
c1ccc(Oc2ccc(Nc3nc(N4CCOCC4)nc4c3ncn4-c3ccccc3)cc2)cc1 | 1 | 26
CCn1c(C(N)c2ccc(Cl)cc2)nc2cc(F)c(-c3ccnc(N)n3)cc21 (stereo unspecified) | 10 | -3
Cc1nn(C)c(C)c1-c1nc2c(Nc3ccc(Oc4ccccc4)cc3)ncnc2n1C(C)C | 8 | 7
Cc1ncn(-c2ccc(Nc3ncc4cccc(-c5ccncc5)c4n3)cc2)n1 | -33 | 6
COc1cc(Nc2nc(Nc3cccnc3)nc3nc[nH]c23)cc(OC)c1OC | 23 | -3
COc1ccc(C(=O)Nc2nc3ccc(-c4ccncc4)cc3s2)cc1 | 16 | 13
O=C(NCc1cccc(C(F)(F)F)c1)c1ccnc(Nc2ccccn2)c1 | 1 | -2
CCNc1nc(Nc2ccc3c(c2)OCO3)c2cc(OC)c(OC)cc2n1 | -1 | 13
CC(=O)Nc1ccc(Nc2nc(-c3cccc(C(C)=O)c3)nc3c2ncn3C(C)C)cc1 | 34 | 18
Cc1noc(C)c1-c1cncc(C(=O)NCCCN2CCCC2=O)c1 | -3 | -4
O=C(NCc1nc2ccccc2[nH]1)c1cnc(Br)s1 | 4 | -18
CC(=O)Nc1ccc(Nc2nc(-c3c(C)nn(C)c3C)nc3nc[nH]c23)cc1 | 40 | 3
Oc1c(Cl)cc(Cl)c2cccnc12 | 27 | x
O=C1CCCN1CCCNc1nc(Nc2ccncc2)nc2c1ncn2-c1ccsc1 | 26 | 9
Nc1nccc(-c2ccc3nc(C4COc5ccc(F)cc5C4)[nH]c3c2)n1 (stereo unspecified) | 1 | 6
O=C(c1ccc(Nc2ccc3[nH]ncc3c2)nc1)N1CCOCC1 | -2 | -9
c1cncc(CNc2nc(NC3CC3)c3[nH]cnc3n2)c1 | -6 | -4
Cc1cc2c(C(C)C)c(O)c(O)c(C=O)c2c(O)c1-c1c(C)cc2c(C(C)C)c(O)c(O)c(C=O)c2c1O | 57* | x
O=C(Cc1ccc(F)cc1)Nc1cc(Nc2ccccc2CO)c(C(F)(F)F)cn1 | 18 | 13
Cn1c(Nc2nccc(Nc3ccc(N4CCOCC4)cc3)n2)nc2ccccc21 | 15 | 26
